# Inconclusive results are not listed. A number with no mark means an inactive call. Active and inactive are the calls of the source. The call rests on the fitted dose curve; in most records, active means well fitted cell-killing curve with a large enough effect in the repeat runs; inconclusive means weak or mixed curves, or effect the other way; inactive means flat fitted curve, though single readings scatter.
# Experiment: qHTS RealTime-Glo MT Cell Viability Assay in HEK293 cells - 16 hour (AID 1224872); further: nearly all actives have a fitted effect of over 50% in size; on activity change, negative = cytotoxicity: top concentration of the series differs between compounds
# Conditions: RealTime-Glo luminescence; series mostly up to 76.8 µM; activity change, negative = cytotoxicity: at the top concentration
# In short: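 Reads taken at 0, 8, 16, 24, 32 and 40 h from the same wells. HEK293 cells (600/well) carried RealTime-Glo reagents from seeding, with compound added after a 5 h settle at 37 C.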
# On the % scale 0 is the no-effect control and ±100 the full control effect; potency means the concentration at half of the fitted maximal effect.
Compound,Potency,"activity change, negative = cytotoxicity"
COc1cc(/C=C/C(=O)CC(=O)/C=C/c2ccc(O)c(OC)c2)ccc1O,24.7 µM (active),–
CCCCCCCCCCCCCCCCCCNC(=O)OC1CCN(C(=O)OC[C@H](COC(=O)N(Cc2cccc[n+]2CC)C(=O)c2ccccc2OC)OC)CC1,21.3 µM (active),–
CC/C=C\C/C=C\C/C=C\CCCCCCCC(=O)OC,–,-15.4%
O=[N+]([O-])c1ccc(CO)cc1,–,11.7%
N#Cc1nc(Cl)c(Cl)c(Cl)c1Cl,2.45 µM (active),–
CN[C@H]1CC[C@@H](c2ccc(Cl)c(Cl)c2)c2ccc(S(N)(=O)=O)cc21,24.5 µM (active),–
C=CC(C)(C)O,–,7.64%
CCSCC,–,2.57%
Cc1cc(C)c(O)c(C(C)(C)C)c1,–,-13%
CC(=O)CC(N)=O,–,7.06%
CCCCCCCCOC(=O)c1cc(O)c(O)c(O)c1,6.92 µM (active),–
CC(C)=NNC(N)=S,–,7.49%
O=C(O)CN(CCCN(CC(=O)O)CC(=O)O)CC(=O)O,–,-5.66% [at 15.8 µM]
CCOC=C(C(=O)OCC)C(=O)OCC,–,4.57%
COc1cccc(-c2ccc(/C=C\CN3CCCCCC3)cc2Cl)c1,43.4 µM (active),–
Nc1cc([N+](=O)[O-])cc(Cl)c1O,–,-7.9%
CC1(C)[C@H]2CC[C@]1(C)C(=O)C2,–,11.8%
CCC(O)CO (centres undefined),–,3.51%
c1ccc2cc3c4ccccc4c4ccccc4c3cc2c1,–,0.807%
Cn1ccnc1,–,2.75%
Cc1cccc(C)c1C,–,4.86%
NC(=O)c1ccccc1Cl,–,2.81%
C/C=C/C(=O)C1=C(C)C=CCC1(C)C,–,0.908%
O=C1C=CC(=O)N1c1cccc(N2C(=O)C=CC2=O)c1,12.3 µM (active),–

# Source: PubChem BioAssay (Tox21)
